Experimental data from PubChem BioAssay AID504832 (National Center for Advancing Translational Sciences (NCATS), 2011).
About 18,000 (5.8%) of roughly 310,000 compounds were called active. Inconclusive results (about 22%) are left out. The full list was thinned out, with actives kept by preference. Values without a mark were called inactive. The call rests on the fitted dose curve; in most records, active means well fitted inhibition curve with a large enough effect; inconclusive means small, poorly fitted or top-dose-only effect, or another doubt; inactive means no such curve, though single readings can be large or run the other way.
On the % scale 0 is the no-effect control and ±100 the full control effect; potency means the concentration at half of the fitted maximal effect.

Assay: Primary qHTS for delayed death inhibitors of the malarial parasite plastid, 48 hour incubation
Conditions: P. falciparum luciferase growth in erythrocytes; series mostly up to 28.7 µM; activity change, negative = inhibition: at the top concentration
Description: The goal of this screen is to discover new antimalarial compounds that act by inhibiting the development of the apicoplast in the malarial parasite Plasmodium falciparum. The biochemical processes that make this organelle essential for erythrocytic stage parasites are not well understood. However, antibiotics such as azithromycin and tetracycline, which target the apicoplast translational machinery, have a potent antimalarial effect.
We have developed a cell-based assay that measures parasite growth based on the expression of an integrated copy of a firefly luciferase reporter. To detect small molecules that cause this "delayed death" phenotype, erythrocytes infected with the luciferase-expressing parasites were incubated with compounds for either one or two generations, corresponding to 48 and 96 hours, respectively. Compounds that inhibit parasite growth in the second generation, but not the first, should be enriched in antimalarials that target the apicoplast. Growth inhibition is detected by a decrease in luciferase activity.
Assay Provider: David Fidock and Eric Ekland, Columbia University
Keywords: NIH Roadmap, MLPCN, MLI, MLSMR, qHTS, NCGC, qHTS, malaria, luciferase, viability
Four microliters of culture medium (RPMI 1640 with 0.5% w/v Albumax (GIBCO), 24 mM sodium bicarbonate and 10 ug/mL gentamycin) were dispensed by a Multi-drop Combi into white solid 1536-well plates (Grenier) and 23 nL compound was added by a pin tool. Four microliters of infected erythrocytes (2% hematocrit, 0.1% parasitemia final concentration) in culture medium were dispensed and the plates incubated for 48 hours at 37 C in 5% CO2. Two microliters of luciferase detection reagent was added and luminescence was detected by a ViewLux (PerkinElmer) reader.
With `Cn1ncc(Br)c1C(=O)NC1CCCC1` the “activity change, negative = inhibition” value was 104%.
For `Cc1cc(=O)oc2c3c(cc(OCC(=O)N[C@H](C(=O)O)c4ccccc4)c12)OC(C)(C)CC3`, the “activity change, negative = inhibition” value was 5.58%.
In the case of `CN(C)S(=O)(=O)c1ccc(N2CCCC2)c(C(=O)Nc2ccc(Br)cc2F)c1`, the Potency was 5.22 µM (active).
With `Cc1ccc(C(=O)NC(=S)Nc2ccc(N3CCOCC3)cc2)cc1` the “activity change, negative = inhibition” value was 16.1%.
In the case of `Cc1ccc(S(=O)(=O)c2nnn3c2nc(N2CCN(c4ccccn4)CC2)c2ccccc23)cc1`, the Potency was 1.47 µM (active).
For `CCC(C)N1CC(=O)N2Cc3[nH]c4ccccc4c3C[C@H]2C1=O` (stereo partly drawn), the “activity change, negative = inhibition” value was -9.23%.
In the case of `COC(=O)C1CCCCN1C(=O)c1ccc(OC2CCN(C(C)=O)CC2)c(OC)c1` (stereo not drawn), the Potency was “inactive”.
For `O=C(Cn1c(-c2ccc(Cl)cc2)noc1=O)N1CCN(c2ccccc2F)CC1`, the Potency was 11.7 µM (active).
For `COC(=O)c1ccc(Nc2ncnc3sccc23)cc1`, the “activity change, negative = inhibition” value was 19.8%.
For `Cc1ccc(S(=O)(=O)CC(=O)Nc2nnc(C)s2)cc1`, the “activity change, negative = inhibition” value was -2.59%.
For `CCOC(=O)CC1C(=O)NCCN1C(=O)COc1ccc(Br)cc1C` (stereo not drawn), the “activity change, negative = inhibition” value was 13.7%.
In the case of `COc1ccc(NC(=O)CC2SC(N3CCCCC3)=NC2=O)cc1OC` (stereo not drawn), the “activity change, negative = inhibition” value was 1.93%.
With `O=C(c1cc2sccc2n1Cc1ccc(F)cc1)N1CCc2ccccc21` the Potency was 14.7 µM (active).
For `O=C1CC2(CCN(C(=O)COc3ccc(F)cc3)CC2)Oc2ccccc21`, the “activity change, negative = inhibition” value was -9.25%.
In the case of `O=C(COC(=O)c1cccs1)Nc1ccccc1Cl`, the “activity change, negative = inhibition” value was 4.31%.
In the case of `CN(C)c1ccc(CNC(=O)CN2C(=O)COc3ccc(S(=O)(=O)N4CCCC4)cc32)cc1`, the “activity change, negative = inhibition” value was 14.1%.
With `CCOC(=O)c1cc(S(=O)(=O)NCCc2ccc(OC)c(OC)c2)cn1C` the “activity change, negative = inhibition” value was -14.8%.
In the case of `CS(=O)(=O)N(Cc1ccc(Cl)cc1)c1ccc(C(=O)NCCSCc2ccco2)cc1`, the “activity change, negative = inhibition” value was 13.7%.
For `CN1CCc2cc3c(cc2[C@H]1[C@@H]1OC(=O)c2c1ccc1c2OCO1)OCO3`, the “activity change, negative = inhibition” value was -8.96%.
In the case of `NC(=O)c1c(NC(=O)c2ccccc2)sc2c1CCCC2`, the “activity change, negative = inhibition” value was 225%.
With `CC(C)c1c(C(=O)N/N=C/c2ccccc2C(=O)O)nnn1-c1nonc1N` the “activity change, negative = inhibition” value was 31.1%.
For `Cc1cnc(NC(=O)c2ccc(Cl)nc2)s1`, the “activity change, negative = inhibition” value was -10.1%.
For `CC1(C)CC(=O)C=C(N2CCCC2)C1`, the “activity change, negative = inhibition” value was -7.8%.
In the case of `N#CC1=C(SCc2ccccc2)NC(=O)C(C#N)C12CCCC2` (stereo not drawn), the “activity change, negative = inhibition” value was 5.15%.
For `CC1CCN(C(=O)C2CCN(S(=O)(=O)N3CCC4(CC3)OCCO4)CC2)CC1`, the “activity change, negative = inhibition” value was -24.5%.
In the case of `COc1cc(C(=S)NC2CCCCC2)ccc1O`, the Potency was 10.4 µM (active).
With `C=CCOc1ccccc1NC(=O)CN1C(=O)CNC1=O` the “activity change, negative = inhibition” value was 1.8%.
With `c1ccc(Cc2cc[n+](Cc3ccccc3)cc2)cc1` the Potency was 1.17 µM (active).
For `CCCNC(=O)CSc1nc(Cc2ccccc2)nc2ccccc12`, the “activity change, negative = inhibition” value was -19.7%.
In the case of `COc1ccc(Cl)cc1NC(=O)C1CC(=O)N(c2ccc(F)cc2)C1` (stereo not drawn), the “activity change, negative = inhibition” value was 8.24%.
In the case of `COc1ccc(CNS(=O)(=O)c2ccc(-c3cnc(C4CC4)o3)cc2)cc1`, the “activity change, negative = inhibition” value was 5.18%.
In the case of `CN(C)C(=O)c1ccc(NC(=O)COC(=O)c2cc3c(s2)CCCCC3)cc1`, the “activity change, negative = inhibition” value was -7.64%.
With `Cc1occc1C(=O)NC1CCCN(Cc2ccc(CC(C)C)cc2)C1` (stereo not drawn) the “activity change, negative = inhibition” value was -22.7%.
For `CCOc1ccc(S(=O)(=O)N(CC(=O)NCC(F)(F)F)Cc2ccco2)cc1`, the “activity change, negative = inhibition” value was -9.02%.
In the case of `CCCCNC(=O)c1c[nH]c2ccc(S(=O)(=O)Nc3ccc(OCC)cc3)cc2c1=O`, the “activity change, negative = inhibition” value was -11.5%.
In the case of `COc1ccc(C2Nc3ccccc3C(=O)N2Cc2ccccc2)cc1Cn1nnc2ccccc21` (stereo not drawn), the Potency was 3.7 µM (active).
In the case of `Cc1ccc(S(=O)(=O)N2CCCCC2)cc1C(=O)N1CCN(CCO)CC1`, the “activity change, negative = inhibition” value was 0.383%.
In the case of `Cc1ccc(/C=N/NC(=O)C2=NNC(c3ccccc3)(c3ccccc3)C2)c(O)c1`, the Potency was 4.15 µM (active).
For `Clc1ccc(-n2nnnc2-c2cnc(-c3ccccn3)nc2-c2cccs2)cc1`, the Potency was 3.7 µM (active).
For `CCOC(=O)c1c(-c2cccc(N)c2)cn2ccccc12`, the “activity change, negative = inhibition” value was 10.1%.
In the case of `C=CCN1C2CCCC1CC(NC(=S)Nc1cccc(OC)c1)C2` (stereo not drawn), the “activity change, negative = inhibition” value was -19.1%.
For `O=C(/C=C(O)/C=C/c1ccc(O)cc1)/C=C/c1ccc(O)cc1`, the “activity change, negative = inhibition” value was -5.54%.
For `CCc1ccc(NC(=O)Cn2ncn3c(cc4ccccc43)c2=O)cc1`, the “activity change, negative = inhibition” value was 9.52%.
With `COc1cc(/C=C2\SC(=S)N(Nc3ncc(C(F)(F)F)cc3Cl)C2=O)cc(OC)c1OC` the “activity change, negative = inhibition” value was 4.07%.
With `Cc1nc(NNC(=O)c2ccccc2)cc(-c2ccccc2)n1` the “activity change, negative = inhibition” value was 22.6%.
For `Cc1c(Cl)cccc1NC(=S)NCC(O)c1ccccc1` (stereo not drawn), the “activity change, negative = inhibition” value was -13.2%.
For `COc1ccc(-c2cnc(SCCNC(=O)c3ccc4c(c3)OCO4)[nH]2)cc1`, the “activity change, negative = inhibition” value was -5.01%.
In the case of `Cc1nn(Cc2ccccc2)c(C)c1NS(=O)(=O)c1ccccc1`, the “activity change, negative = inhibition” value was 8.53%.
For `Cc1ccc(NS(=O)(=O)c2ccc(-c3ccc(=O)[nH]n3)o2)c(C)c1`, the “activity change, negative = inhibition” value was 19.5%.
In the case of `COC(=O)C1(C)NC(c2ccc(C)cc2)C2C(=O)N(c3ccc(F)cc3)C(=O)C21` (stereo not drawn), the “activity change, negative = inhibition” value was 8.12%.
In the case of `O=C(NCCN1C(=O)S/C(=C\c2cccnc2)C1=O)c1cccc(OC(F)F)c1`, the “activity change, negative = inhibition” value was -29.2%.
With `COc1ccccc1-n1nnnc1SCC(=O)NC(=O)Cc1ccccc1` the “activity change, negative = inhibition” value was -5.56%.
With `CS(=O)(=O)Nc1cccc(C2=NN(C(=O)c3cccc(F)c3)C(c3cccs3)C2)c1` (stereo not drawn) the Potency was 11.7 µM (active).
